The text below walks through data of PubChem BioAssay (NCI).

The panel holds about 83,000 compounds, 20% with a hit somewhere; the sample as a whole holds those more often.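 Each cell line was grown in a 96-well plate and treated with one concentration of compound for 48 hours. Values below 10 were considered active.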 Unmarked numbers belong to inactive results. Activity calls are given as the source filed them.

Test systems include NCI-H23 lung; NCI-H322M lung; HOP-62 NSCLC; NCI-H460 lung; HOP-92 NSCLC; NCI-H522 lung; A549/ATCC NSCLC; 786-0 renal; COLO 205 colon; DU-145 prostate; K-562 leukemia; MALME-3M melanoma; MDA-MB-231 breast; RXF 393 renal; SF-268 CNS; SF-295 CNS; SF-539 CNS; UACC-257 melanoma; M14 melanoma; HCT-15 colon.
Common to all, as to assay: NCI-60 one-dose screen, 48 h (100 = growth as untreated, 0 = no growth, -100 = all killed)
Details in all cases: 10 µM unless noted

Turning to `O=C(Nc1ccc(C23CC4CC(CC(c5ccccc5)(C4)C2)C3)cc1)c1cccs1`, the growth was 71.4% in the assay on NCI-H23 lung; 92.5% in the assay on NCI-H322M lung; 119% in the assay on HOP-62 NSCLC; 69.9% in the assay on NCI-H460 lung; 86.5% with HOP-92 NSCLC; 59.9% in the assay with NCI-H522 lung. Moreover, the growth with A549/ATCC NSCLC is 72.9%; in the assay with 786-0 renal it was 78.7%; in the assay with COLO 205 colon it was 91.4%; in the assay with DU-145 prostate, 84.7%; with K-562 leukemia, 26.5%; with MALME-3M melanoma it was 84.5%. The growth with MDA-MB-231 breast is 87.5%; in the assay with RXF 393 renal it was 77.5%; in the assay with SF-268 CNS it was 103%; with SF-295 CNS, 105%; in the assay with SF-539 CNS, 92%; in the assay on UACC-257 melanoma, 75.4%. For the same compound, the values for the growth in the assay with M14 melanoma and in the assay with HCT-15 colon were 71.1% and 60.2%, respectively.
`COc1ccc(CCN2C(=O)CCSC2=S)cc1`: the growth in the assay on NCI-H23 lung was 80%; in the assay with NCI-H322M lung it was 87.6%; with HOP-62 NSCLC it was 18.6%; in the assay with NCI-H460 lung, 77%; with HOP-92 NSCLC, 41.9%; in the assay with NCI-H522 lung, 11.1%. The growth in the assay on A549/ATCC NSCLC is 96.6%; in the assay on 786-0 renal, 16.8%; in the assay on COLO 205 colon, 36.3%; with DU-145 prostate it was 13.8%; in the assay with K-562 leukemia, 29.2%; in the assay with MALME-3M melanoma, 76.7%. Further, the growth is 59.2% in the assay with MDA-MB-231 breast; 18.7% in the assay with RXF 393 renal; 46.2% in the assay on SF-268 CNS; 67.2% in the assay with SF-295 CNS; 7.31% (active) in the assay with SF-539 CNS; 85.4% in the assay on UACC-257 melanoma. For the same compound, the results for the growth in the assay on M14 melanoma and in the assay on HCT-15 colon were 61.2% and 12.4%, respectively.
`O=c1oc2ccc(-c3ccc(F)cc3F)cc2c(=O)n1-c1ccc(Cl)c(C(F)(F)F)c1`: the growth with NCI-H23 lung was 6.77% (active); in the assay with NCI-H322M lung, 13.1%; in the assay with HOP-62 NSCLC it was 6.97% (active); in the assay on NCI-H460 lung, 5.36% (active); in the assay on HOP-92 NSCLC, -29.4% (active); with NCI-H522 lung, -12.4% (active). Moreover, the growth was 7.35% (active) in the assay with A549/ATCC NSCLC; 17.4% in the assay on 786-0 renal; 77.1% in the assay on COLO 205 colon; 21% with DU-145 prostate; 10.9% with K-562 leukemia; 3.35% (active) with MALME-3M melanoma. The growth in the assay on MDA-MB-231 breast was 56%; with RXF 393 renal it was -3.32% (active); with SF-268 CNS it was 14.5%; in the assay on SF-295 CNS, 17.4%; in the assay on SF-539 CNS, 29.4%; with UACC-257 melanoma, -9.78% (active). The results for the growth in the assay with M14 melanoma and with HCT-15 colon were 21.5% and 15.8%, respectively.
Take `CCOC(=O)C1=C(C)N=c2s/c(=C\c3ccccc3O)c(=O)n2C1c1ccc(OC)c2ccccc12` (stereo not given): the growth is 82.3% with NCI-H23 lung; 10.5% in the assay with NCI-H322M lung; 29.2% in the assay on HOP-62 NSCLC; -41.8% (active) in the assay with NCI-H460 lung; 4.78% (active) in the assay on HOP-92 NSCLC; -36.2% (active) in the assay on NCI-H522 lung. Also, the growth in the assay with A549/ATCC NSCLC is -21.1% (active); in the assay on 786-0 renal, 36%; in the assay with COLO 205 colon, -90% (active); in the assay with DU-145 prostate, 43.5%; with K-562 leukemia, -48.4% (active); in the assay on MALME-3M melanoma, -86.7% (active). The growth in the assay with MDA-MB-231 breast was -38.9% (active); in the assay on RXF 393 renal it was -20.6% (active); in the assay on SF-268 CNS, 37.6%; in the assay on SF-295 CNS it was -83.5% (active); in the assay on SF-539 CNS, -83.7% (active); with UACC-257 melanoma it was -85.8% (active). Moreover, the growth with M14 melanoma is -71.7% (active); with HCT-15 colon, 1.84% (active).
`CCN(CC)CCNC(=O)C(Cl)=C1C(Cl)=C(Cl)C(Cl)=C1Cl`: the growth in the assay on NCI-H23 lung is 55.9%; in the assay with NCI-H322M lung it was 81.7%; in the assay on HOP-62 NSCLC it was 75.5%; in the assay on NCI-H460 lung, 19.3%; with HOP-92 NSCLC it was 53.8%; with NCI-H522 lung, -14.7% (active). The growth in the assay with A549/ATCC NSCLC is 46.6%; with 786-0 renal, 90.1%; in the assay on COLO 205 colon it was 54.5%; in the assay on DU-145 prostate, 48.4%; in the assay with K-562 leukemia it was 24.2%; in the assay on MALME-3M melanoma it was 58%. In addition, the growth with MDA-MB-231 breast was 50.1%; in the assay on RXF 393 renal it was 66.9%; in the assay on SF-268 CNS it was 52%; with SF-295 CNS, 71.7%; in the assay on SF-539 CNS, 60.1%; in the assay on UACC-257 melanoma, 44.3%. Also, the growth in the assay on M14 melanoma was 38.7%; in the assay with HCT-15 colon, 50.5%.
As to `CCOC(=O)c1sc(-c2ccc(OS(=O)(=O)c3ccc(Br)s3)c(C=O)c2)nc1C`, the growth was 11.9% in the assay on NCI-H23 lung; 83.8% with NCI-H322M lung; 19.6% in the assay on HOP-62 NSCLC; 77.6% in the assay with NCI-H460 lung; 26.5% in the assay on HOP-92 NSCLC; -5.7% (active) in the assay with NCI-H522 lung. Further, the growth is 76.1% in the assay with A549/ATCC NSCLC; 9.63% (active) in the assay on 786-0 renal; 84.8% in the assay on COLO 205 colon; 21.2% in the assay on DU-145 prostate; 9.45% (active) in the assay on K-562 leukemia; 13.2% with MALME-3M melanoma. For the same compound, the growth with MDA-MB-231 breast is 4.99% (active); in the assay on RXF 393 renal it was 51.7%; with SF-268 CNS it was 16.4%; in the assay with SF-295 CNS it was 32.8%; with SF-539 CNS it was -5.53% (active); with UACC-257 melanoma, 28.8%. For the same compound, the results for the growth with M14 melanoma and with HCT-15 colon were 1.87% (active) and 1.83% (active), respectively.
As to `COc1ccc(Cn2c(Br)c3c(c2Br)-c2nc(N)sc2CC3)cc1`, the growth in the assay on NCI-H23 lung is 57.3%; in the assay on NCI-H322M lung it was 66.6%; in the assay on HOP-62 NSCLC, 35.5%; in the assay with NCI-H460 lung, 15.7%; with HOP-92 NSCLC, 58.5%; with NCI-H522 lung, 2.16% (active). Also, the growth in the assay on A549/ATCC NSCLC was 39.1%; with 786-0 renal it was 56.8%; in the assay with COLO 205 colon, 66.9%; in the assay with DU-145 prostate, 57%; with K-562 leukemia, 4.07% (active); with MALME-3M melanoma it was 21.9%. Also, the growth was 37% in the assay on MDA-MB-231 breast; 16.3% in the assay with RXF 393 renal; 45.2% with SF-268 CNS; 70.3% in the assay on SF-295 CNS; 39.9% in the assay on SF-539 CNS; 70.4% with UACC-257 melanoma. The growth is 13.9% with M14 melanoma and 29.9% in the assay with HCT-15 colon.
As to `COc1ccc2[nH]c(O)c(N=NC(=O)c3oc4ccccc4c3C)c2c1`, the growth in the assay with NCI-H23 lung is 10.6%; in the assay with NCI-H322M lung, 30.6%; in the assay with HOP-62 NSCLC, -24.1% (active); in the assay on NCI-H460 lung, -22.8% (active); in the assay on HOP-92 NSCLC, -44% (active); in the assay with NCI-H522 lung, 54.3%. For the same compound, the growth was -23.6% (active) in the assay with A549/ATCC NSCLC; -66.9% (active) with 786-0 renal; 22.8% in the assay with COLO 205 colon; 17.6% with DU-145 prostate; 42.5% in the assay with K-562 leukemia; -29.5% (active) in the assay with MALME-3M melanoma. Moreover, the growth was 23.8% with MDA-MB-231 breast; -36.2% (active) in the assay on RXF 393 renal; 57.7% with SF-268 CNS; 5.05% (active) with SF-295 CNS; 37.5% with SF-539 CNS; 50% in the assay on UACC-257 melanoma. In addition, the growth with M14 melanoma was 28.7%; in the assay on HCT-15 colon, 41.1%.
